# In PubChem BioAssay:
# For some assays here: Potency and affinity values are given separately. Activity calls are given as the source filed them.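 The calls were made as follows, unless noted: active = normalized viability below 100% at a tested concentration; inactive = the rest.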
# How the values were obtained:
# [1] = polyglutamine-triggered caspase-3 activation inhibitors, cell-based (AID 1583); details: polyglutamine-induced caspase-3 activation, cell assay; stronger effect = higher value;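 tested at 10 µM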
# [2] = suppressors of polyQ aggregation in yeast, 75Q-TubU reporter (AID 1593); details: Yeast 75Q polyglutamine aggregation reporter
# [3] = rescue of polyQ-huntingtin neuronal dysfunction in worms, whole organism, C. elegans mechanosensory neurons, N-terminal huntingtin (AID 1599); details: touch response, stronger effect = higher value
# [4] = inhibitors of mitochondrial cytochrome c release, biochemical, purified mitochondria (AID 1603); details: stronger effect = lower value;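 also: mouse liver mitochondria challenged with calcium chloride; signal normalized to the plate average as 100%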
# [5] = inhibitors of polyQ protein aggregation (AID 1604); details: polyglutamine-induced protein aggregation inhibition assay; stronger effect = higher value; tested at 2.5 µM
# [6] = enhancers of glutamate uptake in motor neurons, MN-1 cell line (AID 1612); details: MN-1 motor neuron cells, stronger effect = higher value;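 also: tested at 1 µM final; 0% = mean of DMSO vehicle wells on each plate; positive means more glutamate uptake than control and negative means less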
# [7] = reducers of polyQ inclusions in PC12 cells, cell-based, NGF-treated PC12, GFPQ80 (AID 1614); details: PC12 NGF-treated GFP-polyQ80 inclusion reduction;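 also: lower means fewer inclusions and 0 means no inclusions at all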
# [8] = suppressors of polyglutamine aggregation in yeast, 75Q-TubH (AID 1616); details: S. cerevisiae 75Q-TubH polyglutamine aggregation suppression; stronger effect = higher value
# [9] = survival rescue of mitochondrial mutant cells in low glucose, primary screen, MELAS cybrids, Rieske KO mouse fibroblasts, CellTiter-Glo (AID 1508586;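 active = mean z-score across replicates of 1.96 or higher in either the MELAS or the Rieske mutant cell line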;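 also: z relative to plate mean and SD of compound and empty wells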)
# [10] = inhibitors of Cryptococcus chitosan production, flow cytometry, Cibacron Brilliant Red staining (AID 1347148; call rule not given here;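 also: compound exposure lasted three days at 37 degrees C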); details: Cryptococcus neoformans chitosan, stronger effect = lower value; at 10 µM unless noted
# [11] = liver-stage malaria parasite growth inhibition, primary screen, cell-based, HepG2, luciferase luminescence, HepG2 viability (AID 624349; in the data active = parasite load remaining mostly below about 12%, no sharp cut-off; inactive = mostly above about 10%;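 also: 100% = mean of DMSO negative control wells on the same plate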); details: P. berghei liver stage in HepG2, luciferase luminescence, concentration not given here; parasite load remaining: stronger effect = lower value; viability: measured here: HepG2 viability without parasites
# [12] = molecular target: NAD(+) hydrolase SARM1 (Homo sapiens) (UniProt Q6SZW1); assay: SARM1 TIR NADase inhibitors, cell lysate, NAD-Glo luminescence (AID 1508614;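 active = compound whose remaining NAD level is above about 45 nM, limit read from the data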;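 also: higher remaining NAD means stronger inhibition of SARM1 NADase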); details: SAM-TIR HEK293T lysate NADase, at 1 µM, stronger effect = higher value
# Chain of NAD(+) hydrolase SARM1 (Homo sapiens) (Q6SZW1 whole entry, looked up, the tested form may be a part): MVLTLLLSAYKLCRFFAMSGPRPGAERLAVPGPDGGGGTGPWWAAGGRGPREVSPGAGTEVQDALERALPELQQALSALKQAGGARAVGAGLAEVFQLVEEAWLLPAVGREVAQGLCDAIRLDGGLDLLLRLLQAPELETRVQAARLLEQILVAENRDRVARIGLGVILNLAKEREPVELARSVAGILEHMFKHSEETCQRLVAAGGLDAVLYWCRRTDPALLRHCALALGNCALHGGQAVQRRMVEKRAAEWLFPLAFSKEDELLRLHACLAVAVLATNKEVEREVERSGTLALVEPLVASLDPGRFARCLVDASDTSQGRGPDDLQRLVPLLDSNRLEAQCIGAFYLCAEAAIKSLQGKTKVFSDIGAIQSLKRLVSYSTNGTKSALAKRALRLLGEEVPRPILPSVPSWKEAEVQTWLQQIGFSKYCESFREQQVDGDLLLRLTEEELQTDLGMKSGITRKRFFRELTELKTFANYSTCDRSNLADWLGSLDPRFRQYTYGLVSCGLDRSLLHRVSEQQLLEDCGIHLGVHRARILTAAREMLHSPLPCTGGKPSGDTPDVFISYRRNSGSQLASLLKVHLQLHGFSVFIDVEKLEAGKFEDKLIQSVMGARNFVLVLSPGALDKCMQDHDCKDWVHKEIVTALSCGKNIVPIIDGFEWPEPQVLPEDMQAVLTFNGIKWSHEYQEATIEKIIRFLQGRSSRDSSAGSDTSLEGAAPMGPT
# [13] = molecular target: Mitogen-activated protein kinase 7 (Homo sapiens) (UniProt Q13164); assay: ERK5 transactivation activators in reporter cells, primary screen, cell-based, HTS (AID 1508626;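 active = luciferase signal above three times the same-plate solvent-only control wells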;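 also: luciferase driven by Gal4-ERK5 fusion binding five Gal4 sites before minimal TATA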); details: HeLa Gal4-ERK5 transactivation, 18 h, at 5 µM, stronger effect = higher value
# Chain of Mitogen-activated protein kinase 7 (Homo sapiens) (Q13164 whole entry, looked up, the tested form may be a part): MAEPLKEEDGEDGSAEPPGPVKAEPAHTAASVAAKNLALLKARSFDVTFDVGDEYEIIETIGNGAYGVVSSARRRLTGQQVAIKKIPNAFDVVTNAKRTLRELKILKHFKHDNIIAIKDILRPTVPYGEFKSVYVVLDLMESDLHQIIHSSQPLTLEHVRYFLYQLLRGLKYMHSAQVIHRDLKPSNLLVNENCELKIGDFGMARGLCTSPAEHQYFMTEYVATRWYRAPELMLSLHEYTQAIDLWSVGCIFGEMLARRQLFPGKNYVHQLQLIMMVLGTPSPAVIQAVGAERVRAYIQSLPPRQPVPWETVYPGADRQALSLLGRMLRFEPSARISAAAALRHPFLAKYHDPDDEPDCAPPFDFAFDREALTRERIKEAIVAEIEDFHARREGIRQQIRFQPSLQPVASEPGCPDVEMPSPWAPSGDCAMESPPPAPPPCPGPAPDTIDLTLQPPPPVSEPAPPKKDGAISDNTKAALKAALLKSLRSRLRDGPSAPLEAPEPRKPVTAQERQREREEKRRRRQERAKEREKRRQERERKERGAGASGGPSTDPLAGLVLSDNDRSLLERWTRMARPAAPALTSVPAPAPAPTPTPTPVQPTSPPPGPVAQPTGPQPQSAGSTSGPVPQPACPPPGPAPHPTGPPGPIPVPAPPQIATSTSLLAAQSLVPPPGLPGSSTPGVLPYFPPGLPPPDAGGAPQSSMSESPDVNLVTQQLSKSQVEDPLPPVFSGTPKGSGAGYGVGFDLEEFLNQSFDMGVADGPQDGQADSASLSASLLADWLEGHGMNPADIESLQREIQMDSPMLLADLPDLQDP
# [14] = ovarian cancer cell viability with rucaparib, profiling panel, oncology-focused library, rucaparib conditional (AID 1508598); details: patient-derived ovarian cancer cells, CellTiter-Glo viability, 144 h, stronger effect = lower value
# [15] = MELAS cybrid survival, CellTiter-Glo 48 h, stronger effect = higher value
# [16] = Rieske KO mouse fibroblast survival, CellTiter-Glo 72 h
smiles,measurement,setting,value
C=CCC1(CC(C)C)C(=O)NC(=O)NC1=O,inhibition,[1],-3.41%
same,score,[2],0.97
same,rescue above control,[3],1.21
same,cytochrome c release ratio,[4],0.94
same,inhibition of aggregation,[5],7.48%
same,glutamate uptake change,[6],5.4%
same,inclusion score,[7],2
same,aggregation suppression score,[8],1.15
same,z-score,[9]; [15],0.0849 (inactive)
same,z-score,[9]; [16],0.0147
Cc1c(C(=O)c2cccc3ccccc23)c2cccc3c2n1[C@@H](CN1CCOCC1)CO3,fold fluorescence,[10],4.51 (inactive)
O[C@@H]1[C@@H]2[C@@H](O)CCCN2C[C@@H]1O,fold fluorescence,[10],5.36 [at 288.7 µM] (inactive)
COC(=O)[C@]1(O)C[C@@H]2O[C@@]1(C)n1c3ccccc3c3c4c(c5c6ccccc6n2c5c31)C(=O)NC4,parasite load remaining,[11],43.2% (inactive)
same,viability,[11],53.6%
same,fold fluorescence,[10],6.41 [at 10.7 µM] (inactive)
COCCCOc1ccnc(CS(=O)c2nc3ccccc3[nH]2)c1C (configuration not stated),z-score,[9]; [15],1.01 (inactive)
same,z-score,[9]; [16],0.105
CCCCCCCCCCCCCCCCOC[C@H](O)COP(=O)([O-])OCC[N+](C)(C)C,fold fluorescence,[10],3.83 (inactive)
C=C(C)[C@@H]1O[C@@H]2CC[C@]3(C)[C@](O)(CC[C@@H]4[C@H]5OC(C)(C)[C@@H]6C[C@H]7C(=C)Cc8c(Cl)cc9[nH]c(c5c9c8[C@]76O)[C@]43C)[C@@]23O[C@H]3[C@@H]1O,fold fluorescence,[10],6.21 [at 78.8 µM] (inactive)
CC(=O)O[C@H]1C[C@H](O[C@H]2[C@@H](O)C[C@H](O[C@H]3[C@@H](O)C[C@H](O[C@H]4CC[C@@]5(C)[C@H](CC[C@@H]6[C@@H]5C[C@@H](O)[C@]5(C)[C@@H](C7=CC(=O)OC7)CC[C@]65O)C4)O[C@@H]3C)O[C@@H]2C)O[C@H](C)[C@H]1O[C@@H]1O[C@H](CO)[C@@H](O)[C@H](O)[C@H]1O,z-score,[9]; [15],2.15 (active)
same,z-score,[9]; [16],0.322
same,remaining NAD,[12],10 nM (inactive)
same,luciferase signal,[13],44 AU (inactive)
CC(C)[C@@]1(O)[C@H](OC(=O)c2ccc[nH]2)[C@]2(O)[C@]3(C)C[C@@]4(O)O[C@]5([C@@H](O)[C@H](C)CC[C@@]35O)[C@]2(O)[C@@]41C,fold fluorescence,[10],3.48 [at 101.3 µM] (inactive)
C=C1[C@@H](C)[C@H]2[C@H](Cc3ccccc3)NC(=O)[C@]23[C@H](OC(C)=O)/C=C/[C@](C)(O)C(=O)[C@@H](C)C/C=C/[C@H]3[C@@H]1O,fold fluorescence,[10],11.8 [at 98.5 µM] (inactive)
CCCC[C@H](C)[C@H](OC(=O)C[C@H](CC(=O)O)C(=O)O)[C@@H](C[C@H](C)C[C@@H](O)CCCC[C@H](O)C[C@@H](O)[C@@H](C)N)OC(=O)C[C@@H](CC(=O)O)C(=O)O,fold fluorescence,[10],2.99 [at 69.3 µM] (inactive)
COC1=CC(=O)O[C@H](/C=C/c2ccccc2)C1,fold fluorescence,[10],3.69 [at 217.1 µM] (inactive)
CC(CCC(=O)O)CC(C)CC(C)C(=O)/C=C(\O)C(C)CC(C)C/C=C/C(C)C(O)C(C)C(O)CC1CCC(C)(C2CCC(C)(C(C)O)O2)O1 (configuration not stated),fold fluorescence,[10],5.45 [at 70.5 µM] (inactive)
CNc1ccc2oc(C[C@H]3OC4(CC[C@H]3C)O[C@@H](C(C)C(=O)c3ccc[nH]3)[C@@H](C)C[C@@H]4C)nc2c1C(=O)O (some centres not stated),fold fluorescence,[10],5.79 [at 95.5 µM] (inactive)
C/C(=C\c1csc(C)n1)[C@H]1C[C@@H]2O[C@]2(C)CCC[C@H](C)[C@H](O)[C@@H](C)C(=O)C(C)(C)[C@H](O)CC(=O)O1,viability,"[14]; at 0.000305 µM, OCI-C5x cells, with rucaparib 10 µM, 100% = cells with rucaparib alone",47% (active)
same,viability,"[14]; at 0.000305 µM, OCI-C5x cells, without rucaparib",25.7% (active)
same,viability,"[14]; at 0.000305 µM, OCI-P5x cells, with rucaparib 20 µM, 100% = cells with rucaparib alone",57.2% (active)
same,viability,"[14]; at 0.000305 µM, OCI-P5x cells, without rucaparib",15.5% (active)
same,viability,"[14]; at 0.00122 µM, OCI-C5x cells, with rucaparib 10 µM, 100% = cells with rucaparib alone",36.1% (active)
same,viability,"[14]; at 0.00122 µM, OCI-C5x cells, without rucaparib",27.1% (active)
same,viability,"[14]; at 0.00122 µM, OCI-P5x cells, with rucaparib 20 µM, 100% = cells with rucaparib alone",48.9% (active)
same,viability,"[14]; at 0.00122 µM, OCI-P5x cells, without rucaparib",17.2% (active)
same,viability,"[14]; at 0.00488 µM, OCI-C5x cells, with rucaparib 10 µM, 100% = cells with rucaparib alone",39.5% (active)
same,viability,"[14]; at 0.00488 µM, OCI-C5x cells, without rucaparib",27.9% (active)
same,viability,"[14]; at 0.00488 µM, OCI-P5x cells, with rucaparib 20 µM, 100% = cells with rucaparib alone",48% (active)
same,viability,"[14]; at 0.00488 µM, OCI-P5x cells, without rucaparib",17.6% (active)
same,viability,"[14]; at 0.0195 µM, OCI-C5x cells, with rucaparib 10 µM, 100% = cells with rucaparib alone",34.8% (active)
same,viability,"[14]; at 0.0195 µM, OCI-C5x cells, without rucaparib",27.5% (active)
same,viability,"[14]; at 0.0195 µM, OCI-P5x cells, with rucaparib 20 µM, 100% = cells with rucaparib alone",47.2% (active)
same,viability,"[14]; at 0.0195 µM, OCI-P5x cells, without rucaparib",16.3% (active)
same,viability,"[14]; at 0.0781 µM, OCI-C5x cells, with rucaparib 10 µM, 100% = cells with rucaparib alone",35.3% (active)
same,viability,"[14]; at 0.0781 µM, OCI-C5x cells, without rucaparib",27.6% (active)
same,viability,"[14]; at 0.0781 µM, OCI-P5x cells, with rucaparib 20 µM, 100% = cells with rucaparib alone",45.8% (active)
same,viability,"[14]; at 0.0781 µM, OCI-P5x cells, without rucaparib",16.3% (active)
same,viability,"[14]; at 0.313 µM, OCI-C5x cells, with rucaparib 10 µM, 100% = cells with rucaparib alone",40.6% (active)
same,viability,"[14]; at 0.313 µM, OCI-C5x cells, without rucaparib",35.3% (active)
same,viability,"[14]; at 0.313 µM, OCI-P5x cells, with rucaparib 20 µM, 100% = cells with rucaparib alone",44.8% (active)
same,viability,"[14]; at 0.313 µM, OCI-P5x cells, without rucaparib",15.9% (active)
same,viability,"[14]; at 1.25 µM, OCI-C5x cells, with rucaparib 10 µM, 100% = cells with rucaparib alone",45.2% (active)
same,viability,"[14]; at 1.25 µM, OCI-C5x cells, without rucaparib",38.5% (active)
same,viability,"[14]; at 1.25 µM, OCI-P5x cells, with rucaparib 20 µM, 100% = cells with rucaparib alone",39.6% (active)
same,viability,"[14]; at 1.25 µM, OCI-P5x cells, without rucaparib",16.1% (active)
same,viability,"[14]; at 5 µM, OCI-C5x cells, with rucaparib 10 µM, 100% = cells with rucaparib alone",45.4% (active)
same,viability,"[14]; at 5 µM, OCI-C5x cells, without rucaparib",40.3% (active)
same,viability,"[14]; at 5 µM, OCI-P5x cells, with rucaparib 20 µM, 100% = cells with rucaparib alone",43.9% (active)
same,viability,"[14]; at 5 µM, OCI-P5x cells, without rucaparib",15.4% (active)
CN1C(=O)[C@@]23CC4=CC=C[C@@H](O)[C@@H]4N2C(=O)[C@]1(CO)SS3,fold fluorescence,[10],7.1 [at 153.2 µM] (inactive)
